What is called AC50 is the midpoint of the concentration-response curve, whichever way the signal moves.

Hit rate of the full screen: of about 16,000 compounds, about 5,100 (32%) were called active. Roughly 25% stayed inconclusive and do not appear here. The list shows a part of the results. Values without a mark were called inactive. Calls follow the shape of the dose curve; as a rule, active = well fitted curve in the direction sought with a large enough effect; inconclusive = small, poorly fitted or top-dose-only effect, or effect the other way; inactive = no such curve, though single readings can be large or run the other way.

Consider 95 compounds from PubChem BioAssay AID1851 (National Center for Advancing Translational Sciences (NCATS), 2009).
% is scaled to controls: 0 for no effect and ±100 for the full control effect.

Sequence of Cytochrome P450 3A4 (Homo sapiens) (P08684 whole entry, looked up): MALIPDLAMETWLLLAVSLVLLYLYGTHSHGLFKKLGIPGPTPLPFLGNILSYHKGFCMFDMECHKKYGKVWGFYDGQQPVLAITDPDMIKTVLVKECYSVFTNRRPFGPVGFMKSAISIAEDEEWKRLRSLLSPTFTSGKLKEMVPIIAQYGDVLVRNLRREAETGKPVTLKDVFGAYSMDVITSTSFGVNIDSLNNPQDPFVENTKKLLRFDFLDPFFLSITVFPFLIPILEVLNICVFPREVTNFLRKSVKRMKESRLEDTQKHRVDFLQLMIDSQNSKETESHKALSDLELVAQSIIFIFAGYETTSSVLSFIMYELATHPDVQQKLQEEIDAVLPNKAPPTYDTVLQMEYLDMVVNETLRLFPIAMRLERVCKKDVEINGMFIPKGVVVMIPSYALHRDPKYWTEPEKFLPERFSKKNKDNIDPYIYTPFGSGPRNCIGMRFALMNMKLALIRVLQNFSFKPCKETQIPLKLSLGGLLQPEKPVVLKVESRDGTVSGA

The test has as its target Cytochrome P450 3A4 (Homo sapiens) (UniProt P08684). The test can be described thus: Cytochrome panel assay with activity outcomes. To be noted: recombinant CYP, pro-luciferin dealkylation, luminescence, p450-cyp3a4; series mostly up to 57.1 µM.
Consider `CCOC(=O)N/N=C1/C[C@@H](O)[C@@H](O)[C@@H]2[C@@H]3C(=O)N(C4CCCCC4)C(=O)[C@H]3CC[C@@H]12`, for which the activity, negative = inhibition is -20.8% [at 11.4 µM]. `Cc1noc(C)c1C(=O)N1CCC[C@@]2(CCN(Cc3nccs3)C2)C1`: the AC50 is 15.8 µM (active). Take `c1ccc(CNc2nc(-c3ccoc3)nc3ccccc23)cc1`: the AC50 is 12.6 µM (active). As for `Cc1ccc(C)c(C(=N)c2ccccc2Cc2ccccc2)c1`, the AC50 was 3.98 µM (active).

Consider `COCCNc1nc(-c2ccccc2Cl)nc2ccccc12`, for which the AC50 is 12.6 µM (active). The same measure, in the same setting: the result for `O=C(O)C1CCN(c2ncccn2)CC1` reads “inactive”; that for `Cc1cc(-c2n[nH]c(=S)o2)c(C)n1-c1ccccc1`, “inactive”; that for `C[C@@]1(O)CCOC(=O)C1`, “inactive”. `Cc1cccc(C)c1OC[C@H](C)N`: the activity, negative = inhibition is -12.4% [at 25.6 µM].

On to `O=C(NCc1cccs1)C1CCN(S(=O)(=O)c2cccc3nsnc23)CC1`, for which the AC50 is 12.6 µM (active). On the same count and under the same terms, the result for `CCOC(=O)c1c(NC(=S)NC(=O)c2cnn(CC)c2)sc2c1CCC(C)C2` (stereo not given) reads “inactive”; that for `CN(Cc1ccco1)c1ccnc(-c2cccc(NS(C)(=O)=O)c2)n1`, 6.31 µM (active). The same measure, in the same setting: the same measure for `Cc1cc(=O)[nH]c(-n2[nH]c(C)cc2=O)n1`: “inactive”; for `COc1ccc(O[C@H]2C=C[C@@H](c3ccccc3)O[C@H]2COC(=O)CC/C(C)=N\O[C@@H](C)c2cc(-c3c(C)cc(C)cc3C)no2)cc1`: 3.16 µM (active). For the compound `CSc1nncn1/N=C/c1ccc2c(c1)OCO2`, the AC50 is 8.91 µM (active). On to `C=CC[C@@H]1C=C[C@H](O/N=C(\C)CCN2CCc3nc(CC)c(CC)cc3C2)[C@H](CO)O1`, for which the activity, negative = inhibition is -75.9% [at 11.4 µM].

In the case of `CC(C)OC(=O)c1cc2ccccc2oc1=O`, the AC50 result was “inactive”. For the compound `COc1ccc2cc3cc(C(=O)NCCCN4CCOCC4)oc3nc2c1`, the AC50 was 10 µM (active).

As to `Cc1ccc(S(=O)(=O)N[C@H](CO)C(=O)O)cc1`, the activity, negative = inhibition was -3.82% [at 11.4 µM].

On to `Cc1ccc(C(CC(=O)c2ccco2)SCCO)cc1` (stereo not given), for which the AC50 result is “inactive”.

With `O=C(Nc1ccc(F)cc1)c1cc(S(=O)(=O)N2CCCCC2)cs1`, the AC50 was 14.1 µM (active). As to `Cc1ccc(C)c(NC(=O)C2CC3c4ccccc4C2c2ccccc23)c1` (stereo not given), the activity, negative = inhibition was -27.2% [at 2.29 µM]. Take `COc1cc(OC)c(C2C(C(=O)Nc3ccc(C)cc3C)=C(C)Nc3ncnn32)cc1OC` (stereo not given): the AC50 is 8.91 µM (active). Still for that read-out and setting: the result for `NC(=O)c1cc[n+](CC2=C(C(=O)O)N3C(=O)[C@@H](NC(=O)[C@H](c4ccccc4)S(=O)(=O)[O-])[C@@H]3SC2)cc1` reads “inactive”. Take `CCCNc1nc(NCC)nc(OC)n1`: the AC50 result is “inactive”. With `c1ccc(CCNc2ccccn2)nc1`, the activity, negative = inhibition was -14.6% [at 11.4 µM]. `CCOc1cc(C#N)c(NC(=O)c2cccnc2)cc1OCC`: the concentration at half-maximal activity (AC50) is 12.6 µM (active). In the case of `Cc1cc(C)cc(-n2c(O)c(C=NC3CCS(=O)(=O)C3)c3ccccc3c2=O)c1` (stereo not given), the AC50 was 10 µM (active). The same measure, in the same setting: the result for `CC(C)CN1CCC2(CC1)CCN(C(=O)c1cc(C(F)(F)F)cc(C(F)(F)F)c1)CC2` reads “inactive”; that for `COc1ccc(CCNC(=O)c2ccccc2NC(=O)c2ccco2)cc1OC`, 7.08 µM (active). `C[Si](C)(c1ccc(C(=O)O)cc1)c1ccc(C(=O)O)cc1`: the activity, negative = inhibition was -6.28% [at 11.4 µM]. With `CO[C@H]1C=CO[C@]2(C)Oc3c(C)c(O)c4c(O)c(c5c(c4c3C2=O)NC2(CCN(CC(C)C)CC2)N=5)=NC(=O)C(C)=CC=C[C@@H](C)[C@@H](O)[C@@H](C)[C@@H](O)[C@@H](C)[C@@H](OC(C)=O)[C@@H]1C`, the AC50 result is “inactive”. Still for that read-out and setting: the result for `CN(C)CC(O)COc1ccc(C(C)(C)c2ccc(OCC(O)CN(C)C)cc2)cc1` (stereo not given) reads “inactive”. On to `CC(=O)c1cccc(NC(=O)Oc2ccccc2)c1`, for which the AC50 entry was “inactive”. As to `COc1ccccc1CCn1c(=O)c(-c2ccc(Cl)cc2)nc2cncnc21`, the AC50 is 3.98 µM (active). As to `COc1ccc(Oc2ncc3nc(-c4cc(F)cc(F)c4)c(=O)n(C)c3n2)cc1`, the AC50 is 5.01 µM (active). Still for that read-out and setting: the same measure for `Cc1[nH]c2ccccc2c1/C=C(\C#N)C(=O)NC(C)c1ccccc1` (stereo not given): 7.08 µM (active). Consider `CCOc1c2ccc(C(=O)NCc3ccc(OC(F)(F)F)cc3)cc2nn1C`, for which the activity, negative = inhibition was 16.7% [at 2.29 µM].

For `Cc1cc2c(s1)CCCCC(=O)N2`, the AC50 result was “inactive”. With `Cc1sc2ncnc(OCC(=O)NC(C)C)c2c1C`, the activity, negative = inhibition was 0.697% [at 11.4 µM].

Regarding `OCCCN=C1CCCCC1`, the activity, negative = inhibition is -15.7% [at 11.4 µM].

In the case of `CC(N)=NCc1cccc(CN)c1`, the AC50 result was “inactive”. Same read-out and setting: the same measure for `CCOC(=O)c1c(NC(=O)/C=C/c2ccc3c(c2)OCO3)sc(C)c1CC`: 5.01 µM (active); for `Cc1ccc(-c2ccc(/C=N\NC(=O)c3cc4c(ccc5ccccc54)o3)o2)cc1[N+](=O)[O-]`: “inactive”.

With `CN1CCN(c2ncc3ncc(=O)n(C[C@H]4CCCO4)c3n2)CC1`, the AC50 result was “inactive”.

For `COCCCNC(=O)CN(c1ccc(OC)cc1)S(=O)(=O)c1ccc(NC(C)=O)cc1`, the AC50 was 12.6 µM (active). As for `CC(C)NNC(=O)c1ccncc1`, the AC50 entry is “inactive”. On the same count and under the same terms, the same measure for `CCCn1c(=O)c2[nH]c(-c3ccc(OCC(=O)NCCN)cc3)nc2n(CCC)c1=O`: 2.51 µM (active); for `Cc1noc(C)c1-c1ccc2ncnc(N(C)C)c2c1`: “inactive”. `O=c1c(CCc2ccccc2)nc2cncnc2n1Cc1ccc(F)cc1`: the AC50 is 3.16 µM (active). Still for that read-out and setting: the same measure for `CN(C)c1nc(-c2cccnc2)nc2ccccc12`: 7.94 µM (active); for `CCN(CC)CCNC(=O)c1cc(S(C)(=O)=O)ccc1OC`: “inactive”; for `CNc1ncnc2ccc(-c3ccccc3CN(C)C)cc12`: 7.94 µM (active). In the case of `Cc1nonc1NCn1nnc2ccccc21`, the AC50 result is “inactive”. Same read-out and setting: the same measure for `CCCCCCCCCCCCCCCC[N+](C)(C)CCN(Cc1ccc(OC)cc1)c1ncccn1`: “inactive”; for `Cc1ccccc1-c1cncnc1NC1CCNCC1`: 15.8 µM (active).

Consider `O=C(NCCCN1CCN(c2cccc(Cl)c2)CC1)C1CCC(=O)N1Cc1ccccc1Cl` (stereo not given), for which the activity, negative = inhibition was -7.41% [at 2.29 µM].

For `COc1ccc(CCN(C)Cc2ccc(OCc3ccccc3)c(OC)c2)cc1OC`, the AC50 is 0.631 µM (active). The same measure, in the same setting: the result for `Cc1nc(NC(=O)c2ccccc2)sc1-c1csc(Nc2cccc(Cl)c2)n1` reads 10 µM (active); that for `O=c1c2ccccc2c(-c2ccccc2)nn1Cc1ccc(Cl)cc1`, 17.8 µM (active). Same read-out and setting: the same measure for `Cc1noc(C)c1C(=O)N1CCC2(CC1)CN(c1ccccc1)C2`: “inactive”; for `COc1ccc2c(c1)-c1ccccc1S(=O)(=O)N2C`: “inactive”. Same read-out and setting: the same measure for `CCOc1ccc(-n2c(SCC(=O)Nc3ccc4c(c3)OCCO4)nc3c(c2=O)SCC3)cc1`: “inactive”. On to `O=c1c(-c2ccccc2)nc2cnc(N3CCNCC3)nc2n1C1CC1`, for which the AC50 was 12.6 µM (active). `CC(C)=C1C(=O)NN(c2ccc(F)c(Cl)c2)C1=O`: the activity, negative = inhibition is -12.4% [at 11.4 µM]. As to `O=C(Nc1ccccc1)N1CC2(CCN(C(=O)c3ccco3)CC2)C1`, the AC50 entry is “inactive”. Take `CCNc1ncc2nc(-c3ccc(OC)cc3)c(=O)n(Cc3ccc(F)cc3)c2n1`: the AC50 result was “inactive”. Still for that read-out and setting: the same measure for `O=C(c1ccco1)N1CCC2(CCN(Cc3ccncc3)CC2)CC1`: 12.6 µM (active); for `Cc1cccc(CN(C)CCc2ccccn2)c1`: “inactive”; for `COc1ccccc1CNc1ncnc2ccc(-c3c(C)noc3C)cc12`: 12.6 µM (active).

With `N#C/C(=C(\O)C(=O)O)c1ccc(-c2cccc3ccccc23)cc1`, the activity, negative = inhibition is -22% [at 11.4 µM]. Same read-out and setting: the result for `NCCNC(=S)S` reads -20.2% [at 11.4 µM].

Regarding `COc1ccc(NC(=O)c2ncn[nH]2)cc1`, the AC50 entry was “inactive”. Consider `CCOc1ccc(NC(=O)c2ccc(Br)o2)c([N+](=O)[O-])c1`, for which the activity, negative = inhibition was 0.495% [at 2.29 µM].

For the compound `O=C(O)c1ccc(CNCc2ccccc2)cc1`, the activity, negative = inhibition is -2.73% [at 11.4 µM]. The same measure, in the same setting: the same measure for `COCCN1C(=O)c2ccccc2C(C(=O)Nc2ccc3c(c2)OCCO3)C1c1ccc(F)cc1` (stereo not given): -22.8% [at 2.29 µM]. On to `CCOc1cc(CNCCO)cc(Br)c1OCc1ccccc1Cl`, for which the AC50 is 2 µM (active). Regarding `Cc1cc(C)c2c(-n3cccc3)n[nH]c2n1`, the AC50 result is “inactive”.

With `CC1(C)O[C@H]2[C@@H](O1)[C@@H](On1nnc3ccc(Cl)cc31)O[C@@H]2[C@@H]1COC(C)(C)O1`, the activity, negative = inhibition was -24.7% [at 11.4 µM]. Same read-out and setting: the result for `Cc1c(Br)c([N+](=O)[O-])nn1CC(=O)NCc1cccs1` reads -4.17% [at 2.29 µM]; that for `Cc1sc(NC(=O)c2ccco2)c(C(c2cccnc2)N2CCN(C)CC2)c1C` (stereo not given), -28.9% [at 2.29 µM].

In the case of `CNC(=O)[C@H](C)[C@@H]1C[C@@]1(C)[C@@H](NC(=O)OCc1ccccc1)c1ccccc1`, the AC50 is 2.51 µM (active). On the same count and under the same terms, the same measure for `O=C(CSCc1c(F)cccc1Cl)NCC1CCCO1` (stereo not given): “inactive”.

For `CCN(CC)CCOC(=O)c1ccc(N)cc1`, the AC50 entry was “inactive”. Same read-out and setting: the result for `CCOc1ccc(C(=O)Cc2cc(OC)c(OC)cc2[N+](=O)[O-])cc1` reads 7.94 µM (active); that for `CSc1nc(N)nc(SCC(=O)Nc2ccc(Cl)cc2)c1C#N`, “inactive”. As for `C/C(=N\N1CCN(C2c3ccccc3-c3ccccc32)CC1)c1cccnc1`, the AC50 was 2.82 µM (active). With `CCC1(C)Cc2c(sc3nnn(CC(=O)Nc4cccc5ccccc45)c(=O)c23)CO1` (stereo not given), the AC50 is 10 µM (active). The same measure, in the same setting: the result for `CC(C)NC[C@@H](O)COc1ccc(CCOCC2CC2)cc1` reads “inactive”; that for `N#C/C(=C\c1ccc(N2CCCC2)c([N+](=O)[O-])c1)c1nc2ccccc2[nH]1`, 1.58 µM (active); that for `O=C(CSCc1ccccc1)Nc1cccc(C(=O)Nc2ccccc2C(=O)O)c1`, 14.1 µM (active). Turning to `O=C(c1ccccc1)[C@H](Nc1ccc2ccccc2c1)c1ccccc1`, the half-maximal activity concentration (AC50) was 3.16 µM (active). For `CO[C@@H]1COC(=O)[C@H](CCSC)NC(=O)C/C=C\[C@@H](C)COC(=O)[C@@H]2CCCN2C(=O)C/C=C\[C@H]1C`, the activity, negative = inhibition was -23.1% [at 11.4 µM]. In the case of `COc1ccccc1CNc1cc(-c2ccccc2OC)ncn1`, the concentration at half-maximal activity (AC50) is 15.8 µM (active). As for `Cc1cc(=O)oc(C)c1C(=O)NCCCN1CCN(c2ccc(F)cc2)CC1`, the AC50 entry is “inactive”.
